Compound activity as filed in PubChem.
DPM-DC inhibit = S. pneumoniae DPM-DC inhibitors, primary screen, biochemical, PK/LDH-coupled NADH fluorescence | purified DPM-DC | calls only at 10 µM | 65,000 compounds, 0.49% hits;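 active = the 320 compounds with the highest percent inhibition in the single-dose primary screen, excluding strongly autofluorescent ones, cut at about 32% in these data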;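 note: kinetic rate of NADH fluorescence loss reporting ADP formed by the decarboxylase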
NADH enzymes = inhibitors of PK/LDH coupling enzymes, profiling panel, artefact control, biochemical, MLSMR library; coupled PK/LDH NADH assays, four targets; IC50, µM (doses to about 10 µM), for inactives: at the highest dose inhibition; 65,000 compounds, 0.02% hits; AID 774, 2007;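 active = single-dose screening hits from any of four coupled enzyme assays that gave an IC50 when retested across doses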;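 note: the DPM-DC format reads NADH fluorescence rather than 340 nm absorbance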
PMK inhibit = S. pneumoniae PMK inhibitors, primary screen, biochemical, mevalonate pathway, pilot trial included. purified PMK, PK/LDH-coupled NADH absorbance 340 nm. inhibition, % at 10 µM. 65,000 compounds, 0.49% hits. AID 539, 2006;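 active = top-ranked compounds by inhibition in the single 10 µM screen, taking a fixed number of the strongest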;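 note: 0% = full reaction with DMSO carrier and 100% = background rate without enzyme reaction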
Abs 340nm = compound light absorbance at 340 nm, profiling panel, artefact control, biochemical, MLSMR library, data from PS, PMK, MK assays; 65,000 tested, under 10 active; compound absorbance at 340 nm, fold over control; fold change at 10 µM;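 active = at 10 µM dose, initial 340 nm absorbance at least 2 fold that of control wells; inactive = change under 2 fold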;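 note: initial absorbance extrapolated from kinetic A340 decline of NADH oxidation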
Spn MK inh = S. pneumoniae MK inhibitors, primary screen, biochemical, PK/LDH-coupled NADH absorbance. purified MK, PK/LDH-coupled NADH absorbance 340 nm. inhibition, % at 10 µM. 65,000 compounds, 0.48% hits. AID 555, 2006;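 active = ranked among the strongest by inhibition in the single 10 µM screen, a fixed top-ranked set picked for dose follow-up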
Autofluor 339 = intrinsic fluorescence of library compounds, ex339/em460 – biochemical, MLSMR library, data from DPM-DC assay, artefact control, profiling panel; compound autofluorescence, ex339/em460 nm, NADH buffer; stronger effect = higher value; 1 = no-compound wells, NADH background; fluorescence fold increase at 10 µM; 65,000 compounds, 5.5% hits; AID 709, 2007;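 active = at 10 µM, mean starting fluorescence two-fold or more over control wells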;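 note: signal is the first read of a kinetic run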
* = called active by the depositor. Most compounds without a hit are left out; they make up all but 6.5% or so of the library.

`Cc1oc2cc3c(C(=O)N4CCN(C)CC4)c(C)oc3cc2c1C(=O)N1CCN(C)CC1` gave DPM-DC inhibit inactive, NADH enzymes 12.0%, PMK inhibit 22.0, Abs 340nm 1, Spn MK inh 9.0 and Autofluor 339 1.02.
Screening O=C(Cc1ccccc1)Nc1ccc(-c2nnc(-c3ccco3)o2)cc1 returned DPM-DC inhibit inactive, NADH enzymes 13.0%, PMK inhibit 12.0, Abs 340nm 1.01, Spn MK inh 5.0 and Autofluor 339 2.65*.
COCCn1c(N)c(C(=O)Nc2sc3c(c2C(=O)OC)CCCC3)c2nc3ccccc3nc21 was read as DPM-DC inhibit inactive, NADH enzymes 2.0%, PMK inhibit 10.0, Abs 340nm 1.05, Spn MK inh 0.0 and Autofluor 339 1.12.
For CCOC(=O)N1CCC(NC(=O)c2cc3cc4cc(OC)ccc4nc3o2)CC1 the results were NADH enzymes 5.0%, PMK inhibit 9.0, Abs 340nm 1.06, Spn MK inh 0.0 and Autofluor 339 5.11*.
For CC(CN1CCCC(C(N)=O)C1)c1ccccc1 (stereo not drawn) the results were DPM-DC inhibit inactive, NADH enzymes 0.0%, PMK inhibit 0.0, Abs 340nm 1.03, Spn MK inh 0.0 and Autofluor 339 1.06.
COc1cc2c(cc1OC)-c1cc(NCc3ccccn3)nc(=O)n1CC2 was read as NADH enzymes 35.0%, PMK inhibit 17.0, Abs 340nm 1.18, Spn MK inh 52.0* and Autofluor 339 3.35*.
CCN1CCCC1CNC(=O)c1cc2c(-c3ccc(Cl)cc3)nn(C)c2s1 (stereo not drawn) was read as NADH enzymes 5.0%, PMK inhibit 3.0, Abs 340nm 1.1, Spn MK inh 6.0 and Autofluor 339 2.13*.
CCc1cc2c(CN3CCN(CCO)CC3)cc(=O)oc2cc1O was read as NADH enzymes 6.0%, PMK inhibit 9.0, Abs 340nm 1.01, Spn MK inh 6.0 and Autofluor 339 2.91*.
Screening Cc1nn(-c2ccc(F)cc2)c2sc(C(=O)O)cc12 returned DPM-DC inhibit inactive, NADH enzymes 3.0%, PMK inhibit 18.0, Abs 340nm 0.98, Spn MK inh 0.0 and Autofluor 339 1.
`CCOC(=O)N1CCC(NC(=O)c2cc(C(=O)NC3CCCC3)ccc2CO)CC1` gave DPM-DC inhibit inactive, NADH enzymes 2.0%, PMK inhibit 9.0, Abs 340nm 0.98, Spn MK inh 4.0 and Autofluor 339 1.01.
O=C(NC1c2ccccc2-c2ccccc21)c1ccco1 was read as DPM-DC inhibit inactive, NADH enzymes 5.0%, PMK inhibit 10.0, Abs 340nm 0.98, Spn MK inh 0.0 and Autofluor 339 1.02.
For CCOC(=O)C1CCN(Cc2ccc(OC)c(C)c2OC)CC1 the results were DPM-DC inhibit inactive, NADH enzymes 9.0%, PMK inhibit 16.0, Abs 340nm 0.98, Spn MK inh 48.0* and Autofluor 339 1.
O=S(=O)(c1ccc(-c2cn3ccccc3n2)cc1)N1CCOCC1 was read as NADH enzymes 5.0%, PMK inhibit 0.0, Abs 340nm 1.11, Spn MK inh 10.0 and Autofluor 339 2.23*.
Screening COc1ccc(CN2C(=O)c3ccccc3C2C(=O)NCC2CCCO2)c(OC)c1 (stereo not drawn) returned DPM-DC inhibit inactive, NADH enzymes 7.0%, PMK inhibit 20.0, Abs 340nm 0.99, Spn MK inh 0.0 and Autofluor 339 1.08.
Screening O=C1CC(c2ccccc2)NC(=O)N1 (stereo not drawn) returned DPM-DC inhibit inactive, NADH enzymes 1.0%, PMK inhibit 2.0, Abs 340nm 1, Spn MK inh 0.0 and Autofluor 339 1.02.
COc1ccc(Oc2nc(Oc3ccc(OC)cc3)nc(Oc3ccc(OC)cc3)n2)cc1 was read as DPM-DC inhibit inactive, NADH enzymes 2.0%, PMK inhibit 0.0, Abs 340nm 1.01, Spn MK inh 3.0 and Autofluor 339 1.07.
Screening CCN1CCN(C(=O)CCCCCn2c(=O)[nH]c3cc(C(=O)OC)ccc3c2=O)CC1 returned DPM-DC inhibit inactive, NADH enzymes 10.0%, PMK inhibit 19.0, Abs 340nm 0.98, Spn MK inh 3.0 and Autofluor 339 2.63*.
For CCSc1nc(O)c(CC)c(=O)n1C(C)CC (stereo not drawn) the results were DPM-DC inhibit inactive, NADH enzymes 2.0%, PMK inhibit 0.0, Abs 340nm 1, Spn MK inh 10.0 and Autofluor 339 1.
For COc1ccc(C)cc1NC(=O)C1CCCN(S(=O)(=O)c2cccc3nonc23)C1 (stereo not drawn) the results were DPM-DC inhibit inactive, NADH enzymes 10.0%, PMK inhibit 23.0, Abs 340nm 1.03, Spn MK inh 3.0 and Autofluor 339 1.08.
CCc1nn2cc(-c3ccccc3)nc2s1 was read as DPM-DC inhibit inactive, NADH enzymes 7.0%, PMK inhibit 5.0, Abs 340nm 1.02, Spn MK inh 10.0 and Autofluor 339 1.06.
`Cc1cc(=O)oc2cc(OCc3nnc(-c4ccccc4Br)o3)ccc12` gave NADH enzymes 9.0%, PMK inhibit 12.0, Abs 340nm 1.02, Spn MK inh 5.0 and Autofluor 339 4.51*.
`C=CCOC(=O)COc1ccc2c(C)c(C)c(=O)oc2c1C` gave NADH enzymes 4.0%, PMK inhibit 10.0, Abs 340nm 1.04, Spn MK inh 5.0 and Autofluor 339 2.41*.
`Cc1ccc2c(CSc3nc4ccccc4c(=O)n3CCCO)cc(=O)oc2c1` gave DPM-DC inhibit inactive, NADH enzymes 4.0%, PMK inhibit 13.0, Abs 340nm 1.04, Spn MK inh 0.0 and Autofluor 339 1.02.
CS(=O)(=O)N1CCCC(C(=O)NCc2ccccn2)C1 (stereo not drawn) was read as DPM-DC inhibit inactive, NADH enzymes 10.0%, PMK inhibit 29.0*, Abs 340nm 1, Spn MK inh 0.0 and Autofluor 339 1.
CCOC(=O)CN1CC23C=CC(O2)C(C(=O)Nc2ccc(F)c(C)c2)C3C1=O (stereo not drawn) was read as DPM-DC inhibit inactive, NADH enzymes 6.0%, PMK inhibit 18.0, Abs 340nm 0.99, Spn MK inh 1.0 and Autofluor 339 1.03.
Cc1c(C(=O)NCc2ccc3c(c2)OCO3)sc2nc(-c3ccccc3)cn12 was read as DPM-DC inhibit active, NADH enzymes 18.0%, PMK inhibit 9.0, Abs 340nm 1.05, Spn MK inh 12.0 and Autofluor 339 1.01.
Screening Cc1ccc(S(=O)(=O)c2c(N)n(/N=C/c3ccco3)c3nc4ccccc4nc23)cc1C returned DPM-DC inhibit inactive, NADH enzymes 5.0%, PMK inhibit 11.0, Abs 340nm 1.1, Spn MK inh 3.0 and Autofluor 339 3.19*.
